A short description of assay [1]: qHTS profiling of the MIPE4 collection as inhibitors of Plasmodium falciparum (3D7) proliferation (AID 743344).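 Note: scaled between DMSO vehicle wells and 0.29 µM artemisinin as full inhibition.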 As to conditions: P. falciparum 3D7 in erythrocytes, SYBR Green DNA fluorescence, 72 h; at 28.5 µM unless noted. The method, boiled down:
(§1)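 Parasite DNA was quantified by SYBR Green I fluorescence (ex 485, em 535 nm) after overnight lysis in saponin/Triton buffer at room temperature. Cultures at 0.3% parasitemia and 2.5% hematocrit were first exposed to compound for 72 h at 37 C; signals were normalised to artemisinin (0.29 uM) and vehicle wells.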

A short description of assay [2]: qHTS profiling of the MIPE4 collection as inhibitors of Plasmodium falciparum (DD2) proliferation (AID 743345). As to conditions: P. falciparum Dd2 in erythrocytes, SYBR Green DNA, 72 h; at 28.5 µM unless noted. The method, boiled down: as §1
On the technique in general: In qHTS, concentration-response curves come from the screen itself.

Assay [3] can be described thus: qHTS profiling of the MIPE4 collection as inhibitors of Plasmodium falciparum (DD2) proliferation (Rep 2) (AID 743346). As to conditions: P. falciparum Dd2 in erythrocytes, SYBR Green DNA, 72 h; at 28.5 µM unless noted. Put shortly:
as §1

Assay [4] is described as follows: qHTS profiling of the MIPE4 collection as inhibitors of Plasmodium falciparum (HB3) proliferation (AID 743347).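 Note: plate controls were DMSO vehicle wells for no effect and artemisinin wells for full effect.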 The settings on record: P. falciparum HB3 in erythrocytes, SYBR Green DNA, 72 h; at 28.5 µM unless noted. The method, boiled down: as §1
Assay [5] is described as follows: High-throughput drug toxicity screening in the BPDCN cell line Gen2.2 (AID 1224824).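 Note: cells exposed to compounds for 48 h before reading.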 As to conditions: Gen2.2 BPDCN cells; at 45.8 µM (top of the series) unless noted. Put shortly:
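CellTiter-Glo luminescence after 48 h compound exposure of Gen2.2 cells; percent activity set with DMSO as 100% and bortezomib (9.2 uM final) as 0%. Cells seeded at 500 per well, RPMI + 10% FBS, 37 °C.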

Structures are written as SMILES.

Turning to `CCCc1cc(C(N)=S)ccn1`, the parasite growth, % of DMSO control in assay [1] was 6.05%. The parasite growth remaining, % of DMSO control (lower = more inhibition) in assay [2] amounted to 65.8%. For the same molecule, the parasite growth, % of control (lower = inhibition) in assay [3] was 14%. Also, the growth, % of control in assay [4] worked out at 6.05%. In addition, the cell viability, % of control (lower = more cytotoxic) in assay [5] amounted to 119%.
Take `COc1ccc2c(c1)c(CC(=O)OCC(=O)O)c(C)n2C(=O)c1ccc(Cl)cc1`: the parasite growth, % of DMSO control in assay [1] amounted to 78.3%. The parasite growth remaining, % of DMSO control (lower = more inhibition) in assay [2] was determined as 104%. For the same molecule, the parasite growth, % of control (lower = inhibition) in assay [3] worked out at 68.6%. In assay [4], this molecule returned a growth, % of control of 80.2%. Further, in assay [5], the cell viability, % of control (lower = more cytotoxic) is 144%.
As to `COC(c1ccccc1)(c1ccccc1)[C@H](Oc1nc(C)cc(C)n1)C(=O)O`, the parasite growth remaining, % of DMSO control (lower = more inhibition) in assay [2] was 102%. Further, the parasite growth, % of control (lower = inhibition) in assay [3] came out at 81.2%. Besides, the growth, % of control in assay [4] amounted to 105%. Besides, in assay [5], the cell viability, % of control (lower = more cytotoxic) came to 195%.
Take `Nc1nc(F)nc2c1ncn2[C@@H]1O[C@H](CO)[C@@H](O)[C@@H]1O`: the parasite growth remaining, % of DMSO control (lower = more inhibition) in assay [2] worked out at 19.5%. In addition, the parasite growth, % of control (lower = inhibition) in assay [3] came out at 12%. For the same molecule, the cell viability, % of control (lower = more cytotoxic) in assay [5] amounted to 9.4%.
As for `CC(N)C12CC3CC(CC(C3)C1)C2` (centres undefined), the parasite growth remaining, % of DMSO control (lower = more inhibition) in assay [2] stood at 12.6%. In assay [3], the parasite growth, % of control (lower = inhibition) stood at 32.1%. Further, the growth, % of control in assay [4] is 96.9%. Moreover, the cell viability, % of control (lower = more cytotoxic) in assay [5] turned out to be 175%.
Turning to `COc1cc([C@@H]2c3cc4c(cc3[C@H](O)[C@H]3COC(=O)[C@H]23)OCO4)cc(OC)c1OC`, the parasite growth, % of control (lower = inhibition) in assay [3] was 10.2%. Moreover, the cell viability, % of control (lower = more cytotoxic) in assay [5] was 7.94%.
Turning to `Cc1nnc(C(=O)NC(C)(C)c2nc(C(=O)NCc3ccc(F)cc3)c(O)c(=O)n2C)o1`, the parasite growth, % of DMSO control in assay [1] stood at 83.6%. For the same molecule, the parasite growth remaining, % of DMSO control (lower = more inhibition) in assay [2] was 91.4%. In addition, the parasite growth, % of control (lower = inhibition) in assay [3] is 81.9%. Also, the growth, % of control in assay [4] came out at 79.5%. In addition, in assay [5], the cell viability, % of control (lower = more cytotoxic) stood at 126%.
Turning to `COc1ccccc1OCC(O)COC(N)=O` (centres undefined), the parasite growth remaining, % of DMSO control (lower = more inhibition) in assay [2] came to 96.9%. Also, the parasite growth, % of control (lower = inhibition) in assay [3] came to 142%. In assay [4], this molecule displayed a growth, % of control of 111%. In addition, in assay [5], the cell viability, % of control (lower = more cytotoxic) amounted to 109%.
Taken in the same sequence, the figures for `CNS(=O)(=O)Cc1ccc2[nH]cc(CCN(C)C)c2c1` were 70.9%, 75.7%, 17.2% and 219%.
Taken in the same sequence, the figures for `O=C(NCC1CN(c2ccc(N3CCOCC3=O)cc2)C(=O)O1)c1ccc(Cl)s1` (centres undefined) were 94.4%, 80.7%, 59.9% and 29.6%.
Turning to `CN1CCN(c2c(F)cc3c(=O)c(C(=O)O)cn(CCF)c3c2F)CC1`, the parasite growth remaining, % of DMSO control (lower = more inhibition) in assay [2] is 95.4%. Besides, the parasite growth, % of control (lower = inhibition) in assay [3] worked out at 106%. In assay [4], this molecule gave a growth, % of control of 99%. In addition, the cell viability, % of control (lower = more cytotoxic) in assay [5] came to 140%.
For `COc1cnc(NS(=O)(=O)c2ccc(N)cc2)nc1`, in assay [2], the parasite growth remaining, % of DMSO control (lower = more inhibition) was determined as 95.4%. Besides, the parasite growth, % of control (lower = inhibition) in assay [3] came out at 79.9%. The molecule also showed a growth, % of control in assay [4] of 58.8%. In assay [5], the cell viability, % of control (lower = more cytotoxic) came to 32.7%.
Consider `CCOC(=O)[C@H](CCc1ccccc1)N[C@H]1CCc2ccccc2N(CC(=O)O)C1=O`, for which the parasite growth remaining, % of DMSO control (lower = more inhibition) in assay [2] worked out at 9.11%. For the same molecule, in assay [3], the parasite growth, % of control (lower = inhibition) amounted to 22.6%. In assay [5], the cell viability, % of control (lower = more cytotoxic) was 22.7%.
Taken in the same sequence, the figures for `CC1CC2C3CCC4=CC(=O)C=C[C@]4(C)[C@@]3(F)[C@@H](O)C[C@]2(C)[C@@]1(O)C(=O)CO` (some centres undefined) were 90.6%, 85.8% and 115%.
Regarding `Nc1nc(=S)c2[nH]cnc2[nH]1`, the parasite growth remaining, % of DMSO control (lower = more inhibition) in assay [2] amounted to 101%. Moreover, the parasite growth, % of control (lower = inhibition) in assay [3] is 51.3%. The growth, % of control in assay [4] amounted to 216%. In addition, the cell viability, % of control (lower = more cytotoxic) in assay [5] turned out to be 51.9%.
For `CCCCc1oc2ccc(NS(C)(=O)=O)cc2c1C(=O)c1ccc(OCCCN(CCCC)CCCC)cc1`, the parasite growth remaining, % of DMSO control (lower = more inhibition) in assay [2] came out at 6.73%. Moreover, the parasite growth, % of control (lower = inhibition) in assay [3] came out at 18.2%. Besides, the cell viability, % of control (lower = more cytotoxic) in assay [5] was found to be 5.11%.
Take `O=c1cc(O)c(Cl)c[nH]1`: the parasite growth remaining, % of DMSO control (lower = more inhibition) in assay [2] turned out to be 122%. The parasite growth, % of control (lower = inhibition) in assay [3] was determined as 20.4%. Further, the growth, % of control in assay [4] came out at 21.5%. In assay [5], the cell viability, % of control (lower = more cytotoxic) worked out at 246%.
Taken in the same sequence, the figures for `CCN(CC)CC#CCOC(=O)C(O)(c1ccccc1)C1CCCCC1` (centres undefined) were 58.4%, 16.6%, 11.2% and 205%.
As for `CCN(C)C(=O)Oc1cccc([C@H](C)N(C)C)c1`, the parasite growth remaining, % of DMSO control (lower = more inhibition) in assay [2] was 17.2%. Besides, the cell viability, % of control (lower = more cytotoxic) in assay [5] turned out to be 97.8%.
In the case of `COC(=O)Nc1nc2ccc(C(=O)c3ccccc3)cc2[nH]1`, the parasite growth remaining, % of DMSO control (lower = more inhibition) in assay [2] stood at 97.7%. Moreover, the parasite growth, % of control (lower = inhibition) in assay [3] came out at 71%. In assay [5], the cell viability, % of control (lower = more cytotoxic) turned out to be 176%.
With `C[C@@H]1CN(c2c(F)c(N)c3c(=O)c(C(=O)O)cn(C4CC4)c3c2F)C[C@H](C)N1`, the parasite growth remaining, % of DMSO control (lower = more inhibition) in assay [2] was found to be 83% [at 9.64 µM]. Further, the parasite growth, % of control (lower = inhibition) in assay [3] turned out to be 34.1% [at 9.64 µM]. Moreover, the growth, % of control in assay [4] is 72.3% [at 9.64 µM]. Besides, the cell viability, % of control (lower = more cytotoxic) in assay [5] stood at 89.9% [at 23.2 µM].
In the case of `CN(C)CCc1c[nH]c2ccc(C[C@H]3COC(=O)N3)cc12`, the parasite growth remaining, % of DMSO control (lower = more inhibition) in assay [2] was determined as 92.5%. Besides, the parasite growth, % of control (lower = inhibition) in assay [3] is 73.2%. Also, the growth, % of control in assay [4] is 91.4%. Also, in assay [5], the cell viability, % of control (lower = more cytotoxic) came to 88.7%.
Taken in the same sequence, the figures for `CCCc1nc(C)c2c(=O)[nH]c(-c3cc(S(=O)(=O)N4CCN(CC)CC4)ccc3OCC)nn12` were 12.3%, 33.2%, 9.8% and 5.18%.
Regarding `CCN1CCCC1CNC(=O)c1cc(S(N)(=O)=O)ccc1OC` (centres undefined), the parasite growth remaining, % of DMSO control (lower = more inhibition) in assay [2] was found to be 90.1%. The parasite growth, % of control (lower = inhibition) in assay [3] was found to be 41.9%. Further, the growth, % of control in assay [4] is 70.9%. In assay [5], the cell viability, % of control (lower = more cytotoxic) stood at 128%.
Regarding `COc1cc(NS(=O)(=O)c2ccc(N)cc2)nc(OC)n1`, the parasite growth remaining, % of DMSO control (lower = more inhibition) in assay [2] stood at 96.8%. Further, in assay [3], the parasite growth, % of control (lower = inhibition) turned out to be 87.6%. Besides, the cell viability, % of control (lower = more cytotoxic) in assay [5] stood at 129%.
The molecule `CO[C@@H]1[C@@H](OC(N)=O)[C@@H](O)[C@H](Oc2ccc3c(O)c(NC(=O)c4ccc(O)c(CC=C(C)C)c4)c(=O)oc3c2C)OC1(C)C` showed a parasite growth, % of DMSO control in assay [1] of 61%. Moreover, in assay [2], the parasite growth remaining, % of DMSO control (lower = more inhibition) was 75.8%. Moreover, the parasite growth, % of control (lower = inhibition) in assay [3] is 39.2%. In assay [4], the growth, % of control stood at 45.7%. Also, the cell viability, % of control (lower = more cytotoxic) in assay [5] is 13.9%.
Regarding `N[C@@H](C(=O)N[C@@H]1C(=O)N2C(C(=O)O)=C(Cl)CS[C@H]12)c1ccccc1`, in assay [2], the parasite growth remaining, % of DMSO control (lower = more inhibition) was 96.8%. Also, the parasite growth, % of control (lower = inhibition) in assay [3] turned out to be 115%. The cell viability, % of control (lower = more cytotoxic) in assay [5] came out at 133%.
Taken in the same sequence, the figures for `COC(=O)Nc1nc2ccc(Sc3ccccc3)cc2[nH]1` were 99.3%, 18.7% and 61%.

Source of the values: PubChem BioAssay (NCATS).
